Test results from the supplement of paper PMC12067093, “Discovery and optimisation of a covalent ligand for TRIM25 and its application to targeted protein ubiquitination” (Chemical Science, 2025).
Of roughly 21,000 targets only a part is listed; those with the largest changes were picked by preference.

Compound: Cc1cc(ccc1-c1ccccc1)C(=O)N1CCCN(CC1)C(=O)CCl [compound 10]
Test: probe-labelled cysteine peptide fold change vs DMSO (competition) (log2 fold change); higher = less target engagement (more negative = stronger competition)
Details: THP-1, incubation time: 4 h
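Further: competitive profiling in live THP-1 cells: cysteine peptides tagged with an iodoacetamide desthiobiotin (IA-DTB) probe, intensity after compound treatment relative to DMSO-treated cells.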

Chain of UniProt P18583 (P18583 whole entry, looked up): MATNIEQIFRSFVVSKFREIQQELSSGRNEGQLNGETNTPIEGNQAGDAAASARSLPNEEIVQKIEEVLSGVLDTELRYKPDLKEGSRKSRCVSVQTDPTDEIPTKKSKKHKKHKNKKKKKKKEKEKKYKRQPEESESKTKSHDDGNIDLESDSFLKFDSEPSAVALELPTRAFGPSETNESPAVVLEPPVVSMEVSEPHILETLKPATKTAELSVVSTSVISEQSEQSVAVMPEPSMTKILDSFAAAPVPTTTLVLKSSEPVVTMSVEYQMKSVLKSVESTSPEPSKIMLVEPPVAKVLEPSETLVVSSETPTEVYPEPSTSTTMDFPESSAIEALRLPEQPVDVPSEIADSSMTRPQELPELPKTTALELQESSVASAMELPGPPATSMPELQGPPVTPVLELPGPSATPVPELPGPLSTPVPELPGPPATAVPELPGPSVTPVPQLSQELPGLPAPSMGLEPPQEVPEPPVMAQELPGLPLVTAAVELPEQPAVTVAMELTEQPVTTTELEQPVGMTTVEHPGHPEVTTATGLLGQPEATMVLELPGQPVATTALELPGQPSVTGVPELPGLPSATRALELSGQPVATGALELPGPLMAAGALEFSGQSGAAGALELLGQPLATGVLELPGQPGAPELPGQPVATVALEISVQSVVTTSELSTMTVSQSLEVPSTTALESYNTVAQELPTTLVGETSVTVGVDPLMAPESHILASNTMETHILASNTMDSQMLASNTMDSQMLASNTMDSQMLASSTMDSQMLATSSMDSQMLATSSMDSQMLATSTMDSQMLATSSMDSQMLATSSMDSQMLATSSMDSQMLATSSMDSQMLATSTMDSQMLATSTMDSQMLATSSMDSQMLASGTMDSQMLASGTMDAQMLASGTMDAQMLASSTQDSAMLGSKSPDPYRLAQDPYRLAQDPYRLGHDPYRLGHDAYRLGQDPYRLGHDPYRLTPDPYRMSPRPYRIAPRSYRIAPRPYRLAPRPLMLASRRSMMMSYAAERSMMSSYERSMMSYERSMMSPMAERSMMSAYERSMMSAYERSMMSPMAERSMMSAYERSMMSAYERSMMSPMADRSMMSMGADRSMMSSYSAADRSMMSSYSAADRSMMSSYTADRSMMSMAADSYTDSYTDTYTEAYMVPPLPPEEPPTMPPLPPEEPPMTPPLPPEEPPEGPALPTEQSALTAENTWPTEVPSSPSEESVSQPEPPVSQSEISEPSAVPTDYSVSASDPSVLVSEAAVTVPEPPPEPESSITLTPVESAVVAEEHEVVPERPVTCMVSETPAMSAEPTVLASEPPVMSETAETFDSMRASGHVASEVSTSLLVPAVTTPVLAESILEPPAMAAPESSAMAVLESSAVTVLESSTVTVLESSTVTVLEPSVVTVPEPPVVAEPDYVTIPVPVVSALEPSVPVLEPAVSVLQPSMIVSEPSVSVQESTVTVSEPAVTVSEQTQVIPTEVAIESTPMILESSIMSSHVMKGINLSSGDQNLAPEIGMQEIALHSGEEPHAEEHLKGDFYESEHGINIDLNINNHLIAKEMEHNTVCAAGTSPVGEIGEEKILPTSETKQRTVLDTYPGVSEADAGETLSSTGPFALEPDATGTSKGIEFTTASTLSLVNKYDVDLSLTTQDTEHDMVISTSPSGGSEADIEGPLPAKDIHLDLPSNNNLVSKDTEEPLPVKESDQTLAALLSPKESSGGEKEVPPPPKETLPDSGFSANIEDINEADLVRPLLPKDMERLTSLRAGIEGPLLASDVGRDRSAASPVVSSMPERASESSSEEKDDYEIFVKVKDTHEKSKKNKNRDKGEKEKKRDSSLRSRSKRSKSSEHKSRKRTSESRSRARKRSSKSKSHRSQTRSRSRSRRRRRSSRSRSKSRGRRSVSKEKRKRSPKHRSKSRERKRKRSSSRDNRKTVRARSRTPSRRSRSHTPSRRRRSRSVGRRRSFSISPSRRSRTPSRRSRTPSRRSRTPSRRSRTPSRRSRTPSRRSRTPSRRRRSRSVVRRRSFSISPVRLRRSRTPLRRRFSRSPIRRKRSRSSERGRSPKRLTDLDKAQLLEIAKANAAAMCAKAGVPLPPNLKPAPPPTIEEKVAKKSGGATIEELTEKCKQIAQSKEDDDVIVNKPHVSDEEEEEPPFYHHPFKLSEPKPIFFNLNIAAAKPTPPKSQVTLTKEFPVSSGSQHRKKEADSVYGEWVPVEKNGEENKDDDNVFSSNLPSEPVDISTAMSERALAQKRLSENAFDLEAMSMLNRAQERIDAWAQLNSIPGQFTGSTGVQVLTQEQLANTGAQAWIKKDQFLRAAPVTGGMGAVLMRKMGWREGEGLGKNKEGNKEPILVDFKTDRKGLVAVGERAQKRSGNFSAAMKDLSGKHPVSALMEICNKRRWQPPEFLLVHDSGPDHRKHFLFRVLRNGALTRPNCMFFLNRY
Chain of UniProt P78362 (P78362 whole entry, looked up): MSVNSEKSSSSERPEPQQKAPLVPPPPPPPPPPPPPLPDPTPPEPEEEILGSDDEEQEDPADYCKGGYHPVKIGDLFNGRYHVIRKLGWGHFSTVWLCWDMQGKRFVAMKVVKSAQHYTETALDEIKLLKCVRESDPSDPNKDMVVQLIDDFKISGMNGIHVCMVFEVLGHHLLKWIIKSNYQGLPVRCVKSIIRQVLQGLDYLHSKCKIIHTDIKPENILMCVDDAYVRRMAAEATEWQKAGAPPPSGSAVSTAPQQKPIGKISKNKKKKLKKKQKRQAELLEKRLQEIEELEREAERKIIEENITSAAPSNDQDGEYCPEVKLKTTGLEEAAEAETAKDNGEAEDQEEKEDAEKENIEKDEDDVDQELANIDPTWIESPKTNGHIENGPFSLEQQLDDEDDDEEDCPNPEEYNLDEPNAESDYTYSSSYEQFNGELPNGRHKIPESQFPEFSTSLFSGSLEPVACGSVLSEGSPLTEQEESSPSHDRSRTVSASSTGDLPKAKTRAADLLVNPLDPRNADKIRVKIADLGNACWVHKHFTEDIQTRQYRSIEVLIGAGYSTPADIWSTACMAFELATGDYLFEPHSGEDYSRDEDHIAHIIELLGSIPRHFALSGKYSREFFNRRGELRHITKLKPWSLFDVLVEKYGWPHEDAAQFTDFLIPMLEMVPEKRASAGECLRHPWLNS
Chain of UniProt Q9Y5M8 (Q9Y5M8 whole entry, looked up): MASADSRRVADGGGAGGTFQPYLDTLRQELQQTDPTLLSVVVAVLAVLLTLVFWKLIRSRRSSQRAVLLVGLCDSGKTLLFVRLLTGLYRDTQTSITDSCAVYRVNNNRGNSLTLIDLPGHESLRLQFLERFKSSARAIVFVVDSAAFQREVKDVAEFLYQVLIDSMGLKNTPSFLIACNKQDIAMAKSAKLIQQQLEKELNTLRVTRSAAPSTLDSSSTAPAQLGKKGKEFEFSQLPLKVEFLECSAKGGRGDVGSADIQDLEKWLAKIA
Chain of UniProt Q12800 (Q12800 whole entry, looked up): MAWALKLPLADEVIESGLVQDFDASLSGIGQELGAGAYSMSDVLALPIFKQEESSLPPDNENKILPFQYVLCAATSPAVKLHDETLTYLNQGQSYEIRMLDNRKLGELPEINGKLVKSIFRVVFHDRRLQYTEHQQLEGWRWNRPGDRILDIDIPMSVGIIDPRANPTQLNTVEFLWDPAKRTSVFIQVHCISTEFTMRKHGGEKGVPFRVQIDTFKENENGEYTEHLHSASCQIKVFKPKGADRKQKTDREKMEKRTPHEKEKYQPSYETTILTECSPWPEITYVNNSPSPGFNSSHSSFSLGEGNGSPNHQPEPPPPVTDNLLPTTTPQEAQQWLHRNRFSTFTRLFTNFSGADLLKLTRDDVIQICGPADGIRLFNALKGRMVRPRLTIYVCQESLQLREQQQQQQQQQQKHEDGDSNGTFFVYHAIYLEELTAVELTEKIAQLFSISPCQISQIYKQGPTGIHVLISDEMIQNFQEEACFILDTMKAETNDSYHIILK
Chain of UniProt Q99426 (Q99426 whole entry, looked up): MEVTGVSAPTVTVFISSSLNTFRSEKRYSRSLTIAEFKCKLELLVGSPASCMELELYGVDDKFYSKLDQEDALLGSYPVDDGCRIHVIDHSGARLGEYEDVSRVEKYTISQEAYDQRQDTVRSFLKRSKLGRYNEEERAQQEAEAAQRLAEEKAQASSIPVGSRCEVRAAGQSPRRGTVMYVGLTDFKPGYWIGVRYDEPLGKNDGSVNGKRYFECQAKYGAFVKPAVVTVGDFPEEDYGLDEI
Chain of UniProt O75391 (O75391 whole entry, looked up): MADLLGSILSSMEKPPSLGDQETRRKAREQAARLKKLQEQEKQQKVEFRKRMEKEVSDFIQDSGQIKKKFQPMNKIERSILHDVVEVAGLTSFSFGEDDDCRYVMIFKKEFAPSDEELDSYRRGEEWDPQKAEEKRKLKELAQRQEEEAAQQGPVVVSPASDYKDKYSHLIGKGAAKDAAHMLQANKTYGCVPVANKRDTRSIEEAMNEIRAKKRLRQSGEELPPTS
Chain of UniProt Q9UGI8 (Q9UGI8 whole entry, looked up): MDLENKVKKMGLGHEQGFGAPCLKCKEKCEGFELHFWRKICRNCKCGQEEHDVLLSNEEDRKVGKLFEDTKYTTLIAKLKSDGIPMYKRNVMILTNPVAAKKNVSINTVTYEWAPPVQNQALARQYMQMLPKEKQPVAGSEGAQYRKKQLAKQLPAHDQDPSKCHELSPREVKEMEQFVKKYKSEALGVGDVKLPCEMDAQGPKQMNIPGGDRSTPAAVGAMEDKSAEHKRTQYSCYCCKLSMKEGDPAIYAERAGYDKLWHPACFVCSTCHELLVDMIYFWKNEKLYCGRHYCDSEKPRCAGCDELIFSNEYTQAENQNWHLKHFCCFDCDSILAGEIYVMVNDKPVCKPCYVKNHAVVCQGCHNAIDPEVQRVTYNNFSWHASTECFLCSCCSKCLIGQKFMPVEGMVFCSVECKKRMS

Question: Which “probe-labelled cysteine peptide fold change” value (10 µM) does the source give for “TFCP2_Q12800_72_ILPFQYVLCAATSPAVK (UniProt Q12800)” here?
Answer: 0.339

Question: What about the “probe-labelled cysteine peptide fold change” value (50 µM) of the same target?
Answer: 0.0755

Question: Which “probe-labelled cysteine peptide fold change” value (10 µM) does the source give for TES_Q9UGI8_164_CHELSPR (UniProt Q9UGI8) here?
Answer: -0.162

Question: What about the “probe-labelled cysteine peptide fold change” value (50 µM) of the same target?
Answer: -0.0644

Question: How did the “probe-labelled cysteine peptide fold change” value (10 µM) turn out when “TBC1D4_O60343_74_SQKPEAGGCGAPAAR (UniProt O60343)” was run?
Answer: -0.579

Question: And the “probe-labelled cysteine peptide fold change” value (50 µM)?
Answer: -1.59

Question: How did the “probe-labelled cysteine peptide fold change” value (10 µM) turn out when “SPAG7_O75391_101_SILHDVVEVAGLTSFSFGEDDDCR (UniProt O75391)” was run?
Answer: -0.0328

Question: What about the “probe-labelled cysteine peptide fold change” value (50 µM) of the same target?
Answer: -0.0999

Question: How did the “probe-labelled cysteine peptide fold change” value (10 µM) turn out when “ST14_Q9Y5Y6_602+604_DCDCGLR (UniProt Q9Y5Y6)” was run?
Answer: -0.217

Question: What about the “probe-labelled cysteine peptide fold change” value (50 µM) of the same target?
Answer: -1.07

Question: For “TBCB_Q99426_51_LELLVGSPASCMELELYGVDDK (UniProt Q99426)”, which “probe-labelled cysteine peptide fold change” value (10 µM) is on record?
Answer: 0.0991

Question: What about the “probe-labelled cysteine peptide fold change” value (50 µM) of the same target?
Answer: 0.421

Question: Which “probe-labelled cysteine peptide fold change” value (10 µM) does the source give for “SRPRB_Q9Y5M8_246_EFEFSQLPLKVEFLECSAK (UniProt Q9Y5M8)” here?
Answer: -0.354

Question: What about the “probe-labelled cysteine peptide fold change” value (50 µM) of the same target?
Answer: -1.1

Question: Which “probe-labelled cysteine peptide fold change” value (10 µM) does the source give for “SRPK2_P78362_320_IIEENITSAAPSNDQDGEYCPEVK (UniProt P78362)” here?
Answer: -0.0943

Question: And the “probe-labelled cysteine peptide fold change” value (50 µM)?
Answer: 0.0113

Question: Which “probe-labelled cysteine peptide fold change” value (10 µM) does the source give for “STXBP5_Q5T5C0_933_VISLPTQNCAYK (UniProt Q5T5C0)” here?
Answer: 0.186

Question: And the “probe-labelled cysteine peptide fold change” value (50 µM)?
Answer: 0.107

Question: What does the source list for “TBL3_Q12788_526_GLWCVQFSPMDQVLATASADGTIK (UniProt Q12788)”?
Answer: probe-labelled cysteine peptide fold change (10 µM): 0.119; probe-labelled cysteine peptide fold change (50 µM): 0.0335

Question: With “SON_P18583_92_CVSVQTDPTDEIPTKK (UniProt P18583)” as the target, how does the “probe-labelled cysteine peptide fold change” value (10 µM) read?
Answer: -0.351

Question: And the “probe-labelled cysteine peptide fold change” value (50 µM)?
Answer: -1.24

Question: What does the source list for “TARS_P26639_261_CGPLIDLCR (UniProt P26639)”?
Answer: probe-labelled cysteine peptide fold change (10 µM): 0.0971; probe-labelled cysteine peptide fold change (50 µM): 0.248

Question: Which “probe-labelled cysteine peptide fold change” value (10 µM) does the source give for “TOE1_Q96GM8_371_KQVCGDSIKPEETEQEVAADETR (UniProt Q96GM8)” here?
Answer: -0.0655

Question: What about the “probe-labelled cysteine peptide fold change” value (50 µM) of the same target?
Answer: -0.661

Question: Which “probe-labelled cysteine peptide fold change” value (10 µM) does the source give for “TBCE_Q15813_141_NCAVSCAGEK (UniProt Q15813)” here?
Answer: -0.11

Question: And the “probe-labelled cysteine peptide fold change” value (50 µM)?
Answer: -1.39

Question: What does the source list for “TCF20_Q9UGU0_1918_YHYPCAIDADCLLHEENFSVR (UniProt Q9UGU0)”?
Answer: probe-labelled cysteine peptide fold change (10 µM): 0.317; probe-labelled cysteine peptide fold change (50 µM): 0.504
